The panel holds about 83,000 compounds, 20% with a hit somewhere; the sample as a whole holds those more often.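 For each line, cells grew in 96-well plates with the test compound present at a single concentration for 48 hours.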 The source made the active and inactive calls. How the source made its calls: active means growth percent below 10; inactive means the rest.

The first assay has as its system OVCAR-8 ovarian. Description: NCI-60 one-dose screen, 48 h (100 = growth as untreated, 0 = no growth, -100 = all killed). As to conditions: 10 µM unless noted.
Regarding `Nc1nc(-c2cc3c(cc2Cl)NC(=O)/C3=C/c2ccc(Cl)cc2)cs1`, the growth was 50.8% (inactive).

As to `Cc1cccc(Cc2cnc(NC(=O)CCc3ccc(C)o3)s2)c1`, the growth is 20.3% (inactive).

For the compound `CC(Cl)(CCl)CS(=O)(=O)c1ccc(Cl)cc1` (stereo unspecified), the growth was 97.4% (inactive).

For the compound `COc1ccc(Cl)cc1NC(=O)c1cc2c([nH]1)-c1nc(NC(=O)C(C)(C)C)sc1CC2`, the growth is 26.8% (inactive).

Regarding `CC(C)(c1ccc(OCC(O)CNCc2ccco2)cc1)c1ccc(OCC(O)CNCc2ccco2)cc1` (stereo unspecified), the growth is 92.3% (inactive).

As to `O=C1CCC(c2c(O)cc(O)c3c(=O)c(O)c(-c4ccc(O)c(O)c4)oc23)N1` (stereo unspecified), the growth was 105% (inactive).

Turning to `COc1ccc(Cn2cc3c(c2-c2cc(OC)c(OC)c(OC)c2)CCc2c(CO)noc2-3)cc1`, the growth is 22.4% (inactive).

Consider `CC(=O)Cc1cccnc1`, for which the growth was 97% (inactive).

As for `CC(/C=C/C=C(\C)[C@H](O)[C@H](C)C(=O)O[C@H]1C[C@H](C)C=C2C=C[C@@]3(C)O[C@@H](O)CC(=O)[C@]3(C)[C@H]21)=C\C=C\C(=O)O`, the growth was 21.6% (inactive).

For the compound `Nc1nc(-c2cc3c(cc2Cl)NC(=O)/C3=C/c2ccccc2)cs1`, the growth was 46.6% (inactive).

For the compound `C=CC(=O)NC(=O)Nc1ccccc1Cl`, the growth was 84.5% (inactive).

With `CCOC(=O)c1noc2c1CCc1c-2cn(Cc2ccc(OC)cc2)c1-c1cc(OC)c(OC)c(OC)c1`, the growth is 32.6% (inactive).

On to `C=C1C(=O)O[C@H]2[C@H]1CC/C(COC(=O)OC/C1=C/CC[C@@]3(C)O[C@H]3[C@H]3OC(=O)[C@@H](CN(C)C)[C@@H]3CC1)=C\CC[C@@]1(C)O[C@@H]21`, for which the growth is 9.26% (active).

With `CC1CCC(C(C)C)C(NN)C1` (stereo unspecified), the growth was 92.8% (inactive).

Consider `Cc1cc(SCc2ccc(Cl)cc2Cl)nc(SCc2ccc(Cl)cc2Cl)n1`, for which the growth was 104% (inactive).

Take `CCCC(C)(C)COC(=O)c1cccc(N)c1`: the growth is 84.2% (inactive).

`O=C1C(Cl)=C(Nc2cccc3cc4ccccc4nc23)C(=O)c2ccccc21`: the growth was 32.6% (inactive).

As to `CN(C)CCCOc1c(Br)cc(/C=C/C(=O)N(C)CCc2cc(Br)c(OCCCN(C)C)c(Br)c2)cc1Br`, the growth is 30.7% (inactive).

As to `Nc1nccc(=S)[nH]1`, the growth is 104% (inactive).

Regarding `C=C1C(=O)O[C@H]2[C@H]1CC/C(COC(=O)CCCC(=O)OC/C1=C/CC[C@@]3(C)O[C@H]3[C@H]3OC(=O)C(=C)[C@@H]3CC1)=C\CC[C@@]1(C)O[C@@H]21`, the growth was -9.93% (active).

`O=C(NNC(=O)c1ccc([N+](=O)[O-])cc1)c1ccc([N+](=O)[O-])cc1`: the growth was 112% (inactive).

`COc1cc(C(=O)NNC(=O)c2ccccc2C(=O)O)cc(OC)c1OC`: the growth was 39.5% (inactive).

Turning to `O=S(c1ccccc1)c1ccc2nnnn2n1` (stereo unspecified), the growth is 108% (inactive).

For `Cc1ncc(CO)c(C(=O)O)c1O`, the growth was 104% (inactive).

Consider `CCOC(=O)c1noc2c1CCc1cn(Cc3cc(OC)cc(OC)c3)cc1-2`, for which the growth was 107% (inactive).

Consider `CCCCCC/C=N/Nc1ccc([N+](=O)[O-])cn1`, for which the growth was 110% (inactive).

As to `CC[C@@]1(O)C(=O)OCc2c1cc1n(c2=O)Cc2c-1nc1ccccc1c2/C=N/OC(C)(C)C`, the growth was 3.32% (active).

`CC(=O)Oc1ccc(C(OC(C)=O)OC(C)=O)cc1`: the growth is 114% (inactive).

Consider `C=C1C(=O)O[C@H]2[C@H]1CC/C(COC(=O)n1ccnc1C)=C\CC[C@@]1(C)O[C@@H]21`, for which the growth was 91.4% (inactive).

As for `C=C1C(=O)O[C@H]2[C@H]1CC/C(C(=O)NCCOCCOCC(=O)Nc1ccc(OC)c(C(N)=O)c1O)=C\CC[C@@]1(C)O[C@@H]21`, the growth is 89.8% (inactive).

`Cc1cc(C)c(O)c(C(=O)CC(Br)C(=O)O)c1` (stereo unspecified): the growth was 105% (inactive).

Turning to `COc1ccc(-c2ccc(NC(=O)Nc3cccc(C(F)(F)F)c3)c(C)n2)cc1`, the growth was 61.9% (inactive).

Regarding `COc1ccc(Cn2cc(COc3ccc4c5ccnc(C)c5n(CCCc5ccccc5)c4c3)nn2)cc1`, the growth was 61.9% (inactive).

Consider `O=S(=O)(O)c1ccc(F)cc1`, for which the growth is 116% (inactive).

`Cc1nccc2c3ccc(OCc4cn(Cc5ccc(Br)cc5)nn4)cc3n(CCCc3ccccc3)c12`: the growth is 60.8% (inactive).

Regarding `Cl[C@@H]1CCO[C@H](c2cc3ccccc3c3ccccc23)C1`, the growth is 98.9% (inactive).

In the case of `Nc1ncnc2c1c(C(F)(F)F)cn2[C@@H]1O[C@H](CO)[C@@H](O)[C@H]1O`, the growth was 18.1% (inactive).

For the compound `C#C[C@@]1(O)[C@@H](CO)O[C@@H](n2cc(Br)c3c(Cl)ccnc32)[C@@H]1O`, the growth is -42.5% (active).

The subject of a further assay is OVCAR-5 ovarian. The description is as above. As to conditions: 10 µM unless noted.
Consider `Nc1nc(-c2cc3c(cc2Cl)NC(=O)/C3=C/c2ccc(Cl)cc2)cs1`, for which the growth is 92% (inactive).

Take `Cc1cccc(Cc2cnc(NC(=O)CCc3ccc(C)o3)s2)c1`: the growth was 35.7% (inactive).

Turning to `CC(Cl)(CCl)CS(=O)(=O)c1ccc(Cl)cc1` (stereo unspecified), the growth is 113% (inactive).

Turning to `COc1ccc(Cl)cc1NC(=O)c1cc2c([nH]1)-c1nc(NC(=O)C(C)(C)C)sc1CC2`, the growth was 108% (inactive).

Regarding `CC(C)(c1ccc(OCC(O)CNCc2ccco2)cc1)c1ccc(OCC(O)CNCc2ccco2)cc1` (stereo unspecified), the growth is 101% (inactive).

For the compound `O=C1CCC(c2c(O)cc(O)c3c(=O)c(O)c(-c4ccc(O)c(O)c4)oc23)N1` (stereo unspecified), the growth is 104% (inactive).

`COc1ccc(Cn2cc3c(c2-c2cc(OC)c(OC)c(OC)c2)CCc2c(CO)noc2-3)cc1`: the growth is 56.6% (inactive).

As to `CC(=O)Cc1cccnc1`, the growth was 109% (inactive).

Regarding `CC(/C=C/C=C(\C)[C@H](O)[C@H](C)C(=O)O[C@H]1C[C@H](C)C=C2C=C[C@@]3(C)O[C@@H](O)CC(=O)[C@]3(C)[C@H]21)=C\C=C\C(=O)O`, the growth was 18.6% (inactive).

In the case of `Nc1nc(-c2cc3c(cc2Cl)NC(=O)/C3=C/c2ccccc2)cs1`, the growth was 108% (inactive).

With `C=CC(=O)NC(=O)Nc1ccccc1Cl`, the growth is 111% (inactive).

In the case of `CCOC(=O)c1noc2c1CCc1c-2cn(Cc2ccc(OC)cc2)c1-c1cc(OC)c(OC)c(OC)c1`, the growth was 71.2% (inactive).

Consider `C=C1C(=O)O[C@H]2[C@H]1CC/C(COC(=O)OC/C1=C/CC[C@@]3(C)O[C@H]3[C@H]3OC(=O)[C@@H](CN(C)C)[C@@H]3CC1)=C\CC[C@@]1(C)O[C@@H]21`, for which the growth is 7.16% (active).

`CC1CCC(C(C)C)C(NN)C1` (stereo unspecified): the growth was 107% (inactive).

As to `Cc1cc(SCc2ccc(Cl)cc2Cl)nc(SCc2ccc(Cl)cc2Cl)n1`, the growth is 97.8% (inactive).

For the compound `CCCC(C)(C)COC(=O)c1cccc(N)c1`, the growth was 114% (inactive).

For the compound `O=C1C(Cl)=C(Nc2cccc3cc4ccccc4nc23)C(=O)c2ccccc21`, the growth was 53.8% (inactive).

Turning to `CN(C)CCCOc1c(Br)cc(/C=C/C(=O)N(C)CCc2cc(Br)c(OCCCN(C)C)c(Br)c2)cc1Br`, the growth is 79.1% (inactive).

For `Nc1nccc(=S)[nH]1`, the growth is 111% (inactive).

Consider `C=C1C(=O)O[C@H]2[C@H]1CC/C(COC(=O)CCCC(=O)OC/C1=C/CC[C@@]3(C)O[C@H]3[C@H]3OC(=O)C(=C)[C@@H]3CC1)=C\CC[C@@]1(C)O[C@@H]21`, for which the growth was 2.2% (active).

On to `O=C(NNC(=O)c1ccc([N+](=O)[O-])cc1)c1ccc([N+](=O)[O-])cc1`, for which the growth is 102% (inactive).

`COc1cc(C(=O)NNC(=O)c2ccccc2C(=O)O)cc(OC)c1OC`: the growth is 84.5% (inactive).

For `O=S(c1ccccc1)c1ccc2nnnn2n1` (stereo unspecified), the growth was 110% (inactive).

With `Cc1ncc(CO)c(C(=O)O)c1O`, the growth was 105% (inactive).

On to `CCOC(=O)c1noc2c1CCc1cn(Cc3cc(OC)cc(OC)c3)cc1-2`, for which the growth was 108% (inactive).

As to `CCCCCC/C=N/Nc1ccc([N+](=O)[O-])cn1`, the growth is 100% (inactive).

Consider `CC[C@@]1(O)C(=O)OCc2c1cc1n(c2=O)Cc2c-1nc1ccccc1c2/C=N/OC(C)(C)C`, for which the growth was 10.5% (inactive).

On to `CC(=O)Oc1ccc(C(OC(C)=O)OC(C)=O)cc1`, for which the growth is 108% (inactive).

Turning to `C=C1C(=O)O[C@H]2[C@H]1CC/C(COC(=O)n1ccnc1C)=C\CC[C@@]1(C)O[C@@H]21`, the growth is 101% (inactive).

`C=C1C(=O)O[C@H]2[C@H]1CC/C(C(=O)NCCOCCOCC(=O)Nc1ccc(OC)c(C(N)=O)c1O)=C\CC[C@@]1(C)O[C@@H]21`: the growth is 96.4% (inactive).

Consider `Cc1cc(C)c(O)c(C(=O)CC(Br)C(=O)O)c1` (stereo unspecified), for which the growth was 106% (inactive).

In the case of `COc1ccc(-c2ccc(NC(=O)Nc3cccc(C(F)(F)F)c3)c(C)n2)cc1`, the growth was 83% (inactive).

For the compound `COc1ccc(Cn2cc(COc3ccc4c5ccnc(C)c5n(CCCc5ccccc5)c4c3)nn2)cc1`, the growth is 111% (inactive).

Take `O=S(=O)(O)c1ccc(F)cc1`: the growth is 111% (inactive).

Consider `Cc1nccc2c3ccc(OCc4cn(Cc5ccc(Br)cc5)nn4)cc3n(CCCc3ccccc3)c12`, for which the growth was 106% (inactive).

On to `Cl[C@@H]1CCO[C@H](c2cc3ccccc3c3ccccc23)C1`, for which the growth was 91.5% (inactive).

Consider `Nc1ncnc2c1c(C(F)(F)F)cn2[C@@H]1O[C@H](CO)[C@@H](O)[C@H]1O`, for which the growth is 15.6% (inactive).

For `C#C[C@@]1(O)[C@@H](CO)O[C@@H](n2cc(Br)c3c(Cl)ccnc32)[C@@H]1O`, the growth is 40.8% (inactive).

Values taken from PubChem BioAssay (NCI).
